Experimental data published in PubChem BioAssay (EPA / NIEHS).
“And” between values parts separate entries of the source, which are not always exact repeats. Identical values can stand only once. Some structures have more than one record in an assay (separate samples or runs), and their calls can disagree. The source made the active and inactive calls. Rule for the calls: active = hit-call score of the fitted dose curve at least 0.9, where 1 is the maximum; inactive = score below 0.9.

Key:
[1] = ATG_DR4_LXR_CIS: Attagene CIS-FACTORIAL HepG2 Assay for human Liver X Receptor (LXR), DR4 submotif (AID 2282929); conditions: HepG2 Attagene DR4 cis-reporter, mRNA transcription; AC50: actives raise or lower the signal unless noted; outcome: actives raise or lower the signal unless noted
Outline: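 Measures endogenous transcription factor activity via a DR4-driven reporter transcript in human HepG2 cells. Compounds incubated 24 h; mRNA quantified by RT-PCR and capillary electrophoresis, analysed as gain or loss of signal versus DMSO.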

[2] = target: Aryl hydrocarbon receptor (Homo sapiens) (UniProt P35869); test: ATG_Ahr_CIS: Attagene CIS-FACTORIAL HepG2 Assay for human Aryl Hydrocarbon Receptor (Ahr) (AID 2282930); conditions: HepG2 AhR cis-factorial reporter transcription; actives raise or lower the signal
Outline: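 Transient MRTU transfection of HepG2 → 24 h compound exposure → total RNA, oligo(dT) RT → PCR, 6-FAM extension, HpaI cut → CE fluorescence. DMSO = baseline; bidirectional curve fit.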

[3] = ATG_AP_1_CIS: Attagene CIS-FACTORIAL HepG2 Assay for human Activator Protein 1 (AP-1) (AID 2282931); conditions: HepG2 Attagene cis-factorial AP-1 reporter mRNA; actives raise or lower the signal
Outline: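 Bidirectional concentration-response fitting against DMSO controls. Underlying signal: reporter mRNA from cis-promoter constructs in transiently transfected HepG2, measured after 24 h by RT-PCR and capillary electrophoresis.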

[4] = ATG_AP_2_CIS: Attagene CIS-FACTORIAL HepG2 Assay for human Activator Protein 2 (AP-2) (AID 2282932); conditions: HepG2 AP-2 cis-reporter, Attagene transcription factor profiling; AC50: actives raise or lower the signal unless noted; outcome: actives raise or lower the signal unless noted
Outline: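 Endogenous transcription factor activity is reported through transfected multiplex reporter constructs in HepG2, after 24 h of compound exposure. Transcripts were quantified by RT-PCR and capillary electrophoresis of fluorescent fragments. Bidirectional fit against DMSO.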

[5] = ATG_BRE_CIS: Attagene CIS-FACTORIAL HepG2 Assay for human Bone Morphogenetic Protein (BMP) Response Element (BRE) (AID 2282933); conditions: HepG2 BMP response element reporter, Attagene transcription factor profiling; actives raise or lower the signal
Outline: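 Multiplexed cis-reporter assay, HepG2, 24 h exposure. mRNA from reporter units quantified via RT-PCR/CE; DMSO baseline; bidirectional curve fit.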

[6] = target: Retinoic acid receptor alpha (Homo sapiens) (UniProt P10276); test: ATG_DR5_RAR_CIS: Attagene CIS-FACTORIAL HepG2 Assay for human Retinoic Acid Receptor Alpha (RARE), DR5 submotif (AID 2282934); conditions: HepG2 Attagene cis-factorial RARE DR5 reporter, mRNA; actives raise or lower the signal;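 for AC50: reporter responds to endogenous RAR alpha beta and gamma in HepG2 not RARA alone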
Outline: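 Transient MRTU transfection of HepG2; 24 h compound treatment; TriZol RNA, oligo(dT) RT, PCR, FAM labelling, capillary electrophoresis. Bidirectional fit vs DMSO. Endogenous TF activity at DR5 RARE.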

[7] = target: Transcription factor E2F1 (Homo sapiens) (UniProt Q01094); test: ATG_E2F_CIS: Attagene CIS-FACTORIAL HepG2 Assay for human E2F Transcription Factor 1 (AID 2282935); conditions: HepG2 Attagene cis-reporter, E2F reporter RNA transcripts; actives raise or lower the signal
Outline: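 Gain or loss of reporter transcript, fitted against DMSO, reflects E2F1-driven transcription. Transiently transfected HepG2 dosed 24 h before RNA isolation. Quantified by fluorescent RT-PCR products separated by capillary electrophoresis.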

[8] = ATG_E_Box_CIS: Attagene CIS-FACTORIAL HepG2 Assay for human Enhancer Box (E-box) (AID 2282936); conditions: HepG2 E-box cis-reporter transcription, actives raise or lower the signal
Outline: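 E-box-driven reporter transcripts measured in transiently transfected HepG2 after 24 h exposure: RNA reverse-transcribed, PCR-amplified, fluorescently labelled, digested and resolved by capillary electrophoresis. Gain or loss relative to DMSO.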

[9] = ATG_M_61_CIS: Attagene CIS-FACTORIAL HepG2 Assay for M61 Transcription Factor (Internal Marker) (AID 2282937); conditions: HepG2 Attagene CIS-FACTORIAL M61 internal marker reporter; actives raise or lower the signal
Outline: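 Fluorescence from labelled cDNA fragments, separated by capillary electrophoresis, quantifies reporter induction. HepG2 cells bearing transiently transfected cis-promoter MRTUs were incubated with test chemical for 24 h; DMSO defined baseline for gain/loss fitting.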

[10] = ATG_EGR_CIS: Attagene CIS-FACTORIAL HepG2 Assay for human Early Growth Response 1 (EGR1) (AID 2282938); conditions: HepG2 Attagene CIS-FACTORIAL EGR reporter mRNA; actives raise or lower the signal
Outline: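 Cell-based multiplex transcription assay: HepG2 carrying transfected cis-element reporter units, 24 h chemical treatment. Fluorescence from capillary electrophoresis of RT-PCR products gives mRNA levels; fitting is bidirectional relative to DMSO.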

[11] = ATG_M_19_CIS: Attagene CIS-FACTORIAL HepG2 Assay for M19 Transcription Factor (Internal Marker) (AID 2282939); conditions: HepG2 Attagene CIS-FACTORIAL M19 internal marker reporter; actives raise or lower the signal
Outline: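 Signals come from fluorescence of labelled reporter-specific PCR fragments resolved by capillary electrophoresis, following 24 h treatment of HepG2 cells transfected with cis-promoter reporter units; activity was fitted in both directions relative to DMSO.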

[12] = ATG_ERE_CIS: Attagene CIS-FACTORIAL HepG2 Assay for Estrogen Response Element (ERE) (AID 2282940); conditions: HepG2 ERE cis-reporter, Attagene RNA transcript; actives raise or lower the signal
Outline: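 Fluorescence of capillary-separated, FAM-labelled reporter cDNA fragments indicates reporter mRNA levels in HepG2 cells exposed to chemicals for 24 h. Transient transfection with cis-regulated units; data fitted in both directions against DMSO.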

[13] = ATG_Ets_CIS: Attagene CIS-FACTORIAL HepG2 Assay for human Erythroblast Transformation Specific (ETS) (AID 2282941); conditions: HepG2 ETS cis-reporter transcription; AC50: actives raise or lower the signal unless noted; outcome: actives raise or lower the signal unless noted
Outline: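 Bidirectional fit versus DMSO of reporter mRNA signal, detected by RT-PCR and capillary electrophoresis in HepG2 cells transiently transfected with cis-element reporters and dosed 24 h.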

[14] = target: Hepatocyte nuclear factor 3-beta (Homo sapiens) (UniProt Q9Y261); test: ATG_FoxA2_CIS: Attagene CIS-FACTORIAL HepG2 Assay for human Forkhead box A2 (FOXA2) (AID 2282942); conditions: HepG2 cis-reporter transcription factor activity, 24 h; actives raise or lower the signal
Outline: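 In transiently transfected human HepG2 cells, promoter-driven reporter mRNA levels after 24 h chemical exposure are determined via RT-PCR with capillary electrophoresis. DMSO serves as baseline for bidirectional fitting.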

[15] = ATG_FoxO_CIS: Attagene CIS-FACTORIAL HepG2 Assay for human Forkhead box O (FoxO) (AID 2282943); conditions: HepG2 Attagene cis-reporter, FoxO element, mRNA; actives raise or lower the signal
Outline: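 HepG2, transient MRTU transfection (cis element, endogenous TFs). Dose 24 h. TriZol RNA → oligo(dT) RT → PCR → 6-FAM primer extension → HpaI cut → CE. Gain/loss vs DMSO.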

[16] = ATG_GATA_CIS: Attagene CIS-FACTORIAL HepG2 Assay for human GATA Binding Protein (AID 2282944); conditions: HepG2 GATA cis-element reporter, Attagene multiplex mRNA; actives raise or lower the signal
Outline: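 After transfecting HepG2 cells with multiple cis-regulated reporter units, chemicals are dosed for 24 h; isolated RNA undergoes RT-PCR and fluorescent labeling before capillary electrophoresis, with activity expressed against DMSO.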

[17] = ATG_GLI_CIS: Attagene CIS-FACTORIAL HepG2 Assay for human Zinc Finger Protein GLI1 (AID 2282945); conditions: HepG2, Attagene cis-factorial reporter mRNA, GLI element; actives raise or lower the signal
Outline: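 Bidirectional curve fits relative to DMSO, using reporter mRNA levels from RT-PCR plus capillary electrophoresis. Cells were HepG2 transiently carrying cis-regulated reporter constructs, harvested 24 h after dosing.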

[18] = target: Bile acid receptor (Homo sapiens) (UniProt Q96RI1); test: ATG_IR1_CIS: Attagene CIS-FACTORIAL HepG2 Assay for human Nuclear Receptor Subfamily 1 Group H Member 4 (NR1H4), IR1 submotif (AID 2282946); conditions: IR1 reporter transcription, actives raise or lower the signal
Outline: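 HepG2 cells transiently transfected with multiplexed cis-element reporter units read endogenous transcription factor activity. After 24 h compound exposure, reporter mRNA was quantified by RT-PCR, fluorescent labelling, HpaI digestion and capillary electrophoresis; bidirectional fitting versus DMSO baseline.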

[19] = ATG_GRE_CIS: Attagene CIS-FACTORIAL HepG2 Assay for human Glucocorticoid Response Elements (GRE) (AID 2282947); conditions: HepG2 GRE cis-reporter, Attagene multiplex mRNA; AC50: actives raise or lower the signal unless noted; outcome: actives raise or lower the signal unless noted
Outline: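 Reporter transcripts read by RT-PCR with capillary electrophoresis fluorescence after a 24 h chemical exposure of HepG2 cells transiently transfected with multiple cis-element reporter units. Gain or loss fitted against DMSO.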

[20] = ATG_ISRE_CIS: Attagene CIS-FACTORIAL HepG2 Assay for human Interferon Regulatory Factor 1 (IRF1) binding to an Interferon-Stimulated Response Element (ISRE) (AID 2282948); conditions: HepG2 ISRE cis-reporter (Attagene), mRNA transcription readout; actives raise or lower the signal
Outline: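 Uses HepG2 liver cells transfected with cis-regulated reporters and measures mRNA 24 h post-dosing through RT-PCR, primer-extension labelling and capillary electrophoresis, with DMSO as negative control.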

Measured: AC50

Retinoic acid receptor alpha (Homo sapiens), sequence (P10276 whole entry, looked up): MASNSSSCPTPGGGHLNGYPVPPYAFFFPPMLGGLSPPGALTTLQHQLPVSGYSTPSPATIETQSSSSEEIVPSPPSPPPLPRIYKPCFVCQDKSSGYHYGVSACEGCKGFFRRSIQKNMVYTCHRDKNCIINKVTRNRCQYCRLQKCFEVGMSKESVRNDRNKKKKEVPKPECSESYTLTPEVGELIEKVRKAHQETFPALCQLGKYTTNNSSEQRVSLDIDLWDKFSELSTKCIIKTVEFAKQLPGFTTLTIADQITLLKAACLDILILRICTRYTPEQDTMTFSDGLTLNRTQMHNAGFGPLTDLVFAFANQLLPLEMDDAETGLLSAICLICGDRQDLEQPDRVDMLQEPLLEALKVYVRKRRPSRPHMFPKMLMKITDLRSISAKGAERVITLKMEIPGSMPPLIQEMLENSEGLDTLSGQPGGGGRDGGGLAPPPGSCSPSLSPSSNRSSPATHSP
Bile acid receptor (Homo sapiens), sequence (Q96RI1 whole entry, looked up): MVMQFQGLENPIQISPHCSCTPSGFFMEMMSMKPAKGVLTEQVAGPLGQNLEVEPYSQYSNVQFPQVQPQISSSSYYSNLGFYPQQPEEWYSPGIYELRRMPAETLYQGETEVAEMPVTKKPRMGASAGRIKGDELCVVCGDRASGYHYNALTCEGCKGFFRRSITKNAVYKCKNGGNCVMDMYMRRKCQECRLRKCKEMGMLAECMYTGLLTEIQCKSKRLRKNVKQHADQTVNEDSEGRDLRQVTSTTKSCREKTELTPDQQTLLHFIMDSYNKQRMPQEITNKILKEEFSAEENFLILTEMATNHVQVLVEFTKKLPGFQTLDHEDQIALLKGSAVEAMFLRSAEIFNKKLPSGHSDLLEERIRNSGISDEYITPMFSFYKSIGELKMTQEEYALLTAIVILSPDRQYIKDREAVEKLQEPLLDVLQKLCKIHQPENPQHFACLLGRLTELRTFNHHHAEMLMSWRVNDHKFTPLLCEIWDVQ
Hepatocyte nuclear factor 3-beta (Homo sapiens), sequence (Q9Y261 whole entry, looked up): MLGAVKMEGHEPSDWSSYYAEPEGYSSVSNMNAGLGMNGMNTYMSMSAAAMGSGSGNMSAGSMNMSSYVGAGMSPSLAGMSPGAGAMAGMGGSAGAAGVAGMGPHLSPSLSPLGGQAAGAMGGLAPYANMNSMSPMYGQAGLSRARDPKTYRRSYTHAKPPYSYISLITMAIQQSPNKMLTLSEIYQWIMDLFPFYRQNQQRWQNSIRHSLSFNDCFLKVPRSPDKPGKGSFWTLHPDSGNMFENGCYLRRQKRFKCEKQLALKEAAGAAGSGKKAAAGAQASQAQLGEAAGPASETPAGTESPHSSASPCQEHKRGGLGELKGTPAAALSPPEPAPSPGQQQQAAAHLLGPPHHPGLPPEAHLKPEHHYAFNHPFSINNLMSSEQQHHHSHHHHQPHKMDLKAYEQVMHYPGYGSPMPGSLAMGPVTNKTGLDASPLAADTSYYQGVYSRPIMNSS
Aryl hydrocarbon receptor (Homo sapiens), sequence (P35869 whole entry, looked up): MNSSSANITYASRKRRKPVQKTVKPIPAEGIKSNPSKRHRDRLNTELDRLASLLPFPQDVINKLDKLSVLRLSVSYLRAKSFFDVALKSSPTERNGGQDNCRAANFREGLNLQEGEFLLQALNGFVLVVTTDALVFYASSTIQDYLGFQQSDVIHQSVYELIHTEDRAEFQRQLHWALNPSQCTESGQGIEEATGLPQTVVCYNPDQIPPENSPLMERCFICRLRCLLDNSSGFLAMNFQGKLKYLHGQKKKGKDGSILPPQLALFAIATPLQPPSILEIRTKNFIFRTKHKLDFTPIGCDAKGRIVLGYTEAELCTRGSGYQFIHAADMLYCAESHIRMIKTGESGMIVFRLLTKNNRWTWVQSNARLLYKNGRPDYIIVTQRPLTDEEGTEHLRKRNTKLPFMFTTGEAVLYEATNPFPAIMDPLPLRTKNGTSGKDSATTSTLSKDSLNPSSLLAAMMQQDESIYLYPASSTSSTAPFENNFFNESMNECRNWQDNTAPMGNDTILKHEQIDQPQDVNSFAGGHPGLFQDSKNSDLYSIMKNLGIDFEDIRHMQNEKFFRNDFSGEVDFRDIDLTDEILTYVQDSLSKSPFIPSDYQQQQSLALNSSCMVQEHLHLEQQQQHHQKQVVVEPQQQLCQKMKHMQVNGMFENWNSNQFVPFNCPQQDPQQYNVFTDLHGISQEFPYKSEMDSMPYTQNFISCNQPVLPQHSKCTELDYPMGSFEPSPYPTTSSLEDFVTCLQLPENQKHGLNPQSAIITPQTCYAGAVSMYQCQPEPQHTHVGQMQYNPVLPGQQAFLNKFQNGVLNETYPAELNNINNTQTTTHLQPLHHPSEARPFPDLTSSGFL
Transcription factor E2F1 (Homo sapiens), sequence (Q01094 whole entry, looked up): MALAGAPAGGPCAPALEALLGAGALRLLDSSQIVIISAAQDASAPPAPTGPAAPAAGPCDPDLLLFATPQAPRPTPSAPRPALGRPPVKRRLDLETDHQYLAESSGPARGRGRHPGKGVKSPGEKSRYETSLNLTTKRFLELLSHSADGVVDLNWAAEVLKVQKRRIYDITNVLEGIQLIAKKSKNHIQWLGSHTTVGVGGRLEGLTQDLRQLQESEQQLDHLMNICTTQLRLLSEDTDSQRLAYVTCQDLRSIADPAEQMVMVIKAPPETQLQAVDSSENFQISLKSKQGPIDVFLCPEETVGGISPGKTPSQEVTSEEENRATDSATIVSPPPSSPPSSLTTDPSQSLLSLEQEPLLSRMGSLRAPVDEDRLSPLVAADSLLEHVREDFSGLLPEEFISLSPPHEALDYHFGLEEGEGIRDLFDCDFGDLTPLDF

C=CC(=O)OCC(CO)(COCC(COC(=O)C=C)(COC(=O)C=C)COC(=O)C=C)COC(=O)C=C
active: [1] 4.59 µM | [6] 11 µM | [7] 19.6 µM | [8] 2.52 µM | [10] 3.04 µM | [11] 16.2 µM | [15] 3.66 µM
not listed: [20]
inactive: all other assays above

CCCCCCCCC(C)=O
not listed: [20]
inactive: all other assays above

CC(C)(C)c1ccc(O)c(O)c1
active: [1] 40.8 µM | [2] 20 µM | [5] 47.3 µM | [10] 48.7 µM [middle of 4 runs] | [18] 45 µM and 59 µM and 37.3 µM
inactive: [1] | [2] | [4] | [5] | [6] | [7] | [8] | [9] | [10] | [11] | [13] | [14] | [15] | [16] | [17] | [18] | [19]

CCN(CC)CC
inactive: all assays above

CCCCCCCCCCCC[N+](C)(C)Cc1ccccc1
active: [1] 11.1 µM | [8] 12.4 µM | [10] 17.3 µM
inactive: [1] | [2] | [5] | [6] | [7] | [8] | [9] | [10] | [11] | [14] | [15] | [16] | [18] | [19] | [20]

CC(C)(C)C1CCCCC1O (stereo not drawn)
inactive: all assays above
